Experimental data: PubChem BioAssay AID2314 (National Center for Advancing Translational Sciences (NCATS), 2010)
In all, about 300,000 compounds went through this assay and about 37,000 (12%) were called active. The entries come from a sample that favours actives as a whole. Unmarked numbers belong to inactive results. Cut-off read from the data, not from the text of the source: active = max response mostly above about 13% (no sharp cut-off); inactive = mostly below about 14%.

test: Cycloheximide Counterscreen for Small Molecule Inhibitors of Shiga Toxin; settings: cell reporter, cycloheximide protein synthesis inhibition counterscreen; hits give high values; note: read at 38.3 µM for the half of the compounds with a filed dose; 0% is about no effect

| SMILES | max response |
| --- | --- |
| CC1=CC(C)(C)NC(=S)N1c1ccccc1 | -0.571% |
| Cn1c(CNC(=O)C(C)(C)C)nc2ccccc21 | -0.534% |
| Cc1ccc2nc(N3C(=O)C(O)=C(C(=O)c4ccco4)C3c3cccc(O)c3)sc2c1 (centres undefined) | 23.5% (active) |
| CCOC(=O)C1CCN(C(=O)COc2cccc3ccccc23)CC1 | 21.6% (active) |
| COc1cc(NC(=S)NCc2ccco2)c(OC)cc1Cl | -2.3% |
| Cc1ccc(S(=O)(=O)N2CCN(c3ccccc3)CC2)cc1C | -2.26% |
| CCOCCCN1C(=O)C2C(C(=O)Nc3ccc(OCC)cc3)C3C=CC2(O3)C1C(=O)NC1CCCCC1 (centres undefined) | -3.23% |
| CCc1cc2c(=O)c(-c3ccon3)c(N)oc2cc1OC | 40.8% (active) |
| O=C(CSc1ncnc2c1cnn2CCc1ccccc1)Nc1ccc(F)cc1 | 2.37% |
| Cc1cc(OCC(=O)Nc2c(C)n(C)n(-c3ccccc3)c2=O)ccc1[N+](=O)[O-] | 1.26% |
| CCOC(=O)C(NS(=O)(=O)c1ccc(C)cc1)(C(F)(F)F)P(=O)(OCC(C)C)OCC(C)C (centres undefined) | -2.77% |
| O=C(NCC1CCCO1)c1ccccc1-c1nc(-c2ccccc2Cl)no1 (centres undefined) | 27.4% (active) |
| O=C(/C=C/NNC(=O)c1cccc(Br)c1)c1ccccc1 | 22.3% |
| COc1cc(OC)c(C(=O)NC2CC(C)(C)NC(C)(C)C2)cc1OC | -1.33% |
| Cc1cc(C)nc(Nc2cc([N+](=O)[O-])ccc2C)n1 | 7.47% |
| CCOc1ccc(/C=C2\SC(=S)N(NC(=O)c3ccncc3)C2=O)cc1OC | -1.69% |
| COc1cccc(NC(=O)C2C(c3ccccc3)C2(Cl)Cl)c1 (centres undefined) | 1.73% |
| COc1ccc(CN(C)C(=O)Cc2c[nH]c3ccccc23)c(OC)c1OC | -1.59% |
| CC[n+]1c(C)n(-c2ccccc2)c2ccc(NC(C)=O)cc21 | 8.88% |
| COc1ccccc1CNC(=O)C1CCN(S(C)(=O)=O)CC1 | -1.24% |
| CSc1ccccc1NC(=O)CN(C)CC(=O)Nc1ccc(Cl)cc1[N+](=O)[O-] | 7.28% |
| CC(=O)Nc1ccc(-c2csc(NC(=O)Nc3ccccc3)n2)cc1 | 10.8% |
| Cc1c(C(=O)OC(C)C)sc(NC(=O)c2cccnc2)c1C#N | 1.72% |
| CCc1cccc(NC(=O)CCC(=O)O)c1 | -2.1% |

| SMILES | max response |
| --- | --- |
| Cc1c(CC(=O)NCC(=O)NCC(=O)O)c(=O)oc2cc3oc4c(c3cc12)CCCC4 | -2.59% |
| Cn1nnnc1SCC(=O)Nc1nc2ccccc2s1 | 28.7% (active) |
| COc1ccc(CN2CCc3nc(Nc4ccccc4)ncc3C2)c(OC)c1OC | 12.2% |
| COc1ccc(C2/C(=C(/O)c3ccccc3)C(=O)C(=O)N2C)c(OC)c1 (centres undefined) | 5.88% |
| Cc1cc2[nH]ncc2cc1NC(=S)NC(=O)c1ccccc1 | 16.5% (active) |
| CCOc1ccc(NC(=O)C2CCN(C(=O)N3CCOc4ccccc43)CC2)cc1 | -1.22% |
| COc1ccc(/C=C2\CCc3ccccc3C2=O)c(OC)c1OC | 35.6% (active) |
| COc1cccc(CN(C)CC2CCCN(CCc3ccc(Cl)cc3)C2)c1OC (centres undefined) | -1.16% |
| COc1ccccc1NC(=S)N1CCN(c2ccc(F)cc2)CC1 | -1.91% |
| C/C(=N\NC(=S)NC1CCCCC1)c1ccc(C)o1 | 26.6% |
| CCc1nn(CC(=O)N2CCN(CC)CC2)c(=O)c2cccn12 | -0.288% |
| CCC1CCCCN1C(=O)CSc1nc2c(c(=O)n1C)SC(C)C2 (centres undefined) | 0.908% |
| CC(C)S(=O)(=O)c1csc(NC(=O)Nc2ccc(Cl)cc2)c1Cl | 17.4% (active) |
| COc1ccc(-c2c(-c3ccc(OC)cc3O)nc(C)nc2C(F)(F)F)cc1 | -2.37% |
| CC(C)CCC(C)NC(=O)c1ccc2nccnc2c1 (centres undefined) | 53.8% (active) |
| Cc1ccc(C2=N/C(=C\c3ccc(OS(=O)(=O)c4ccc(C)cc4)cc3)C(=O)O2)cc1 | 0.746% |
| Cc1[nH]c2ccccc2c1/C=N\NC(=O)Cn1nnc(-c2ccccc2)n1 | -0.477% |
| Cc1c(C(=O)NC2CCCCC2)oc2ccccc12 | 39.2% (active) |
| COc1ccccc1CN(C)c1nnnn1-c1ccccc1 | -3.28% |
| COc1ccc(C(=O)NC(=S)NC2CCCCC2)cc1 | 72.8% (active) |
| Cc1cccc(NC(=O)COc2ccc(Br)cc2C)n1 | 42.7% (active) |
| CCn1c(CSc2nc(C)cc(C)n2)nnc1SCC(N)=O | -2.49% |
| CSCc1ccc(C(=O)Nc2cc(C)cc(C)c2)cc1 | 41.7% (active) |
| COc1ccccc1NC(=O)Nc1nnc(Cc2ccc(F)cc2)s1 | -1.91% |

| SMILES | max response |
| --- | --- |
| CCOc1cc2[nH]c(=O)n(Cc3ccc(C(=O)NCCCN4CCCC4=O)cc3)c(=O)c2cc1OCC | 3.4% |
| CCOc1ccc(CCNC(=O)CCc2nnc3ccc(N4CCCC4)nn23)cc1OCC | 1.2% |
| O=C(Nc1nnc(-c2ccc(Cl)cc2)o1)c1ccccc1Br | 14.7% |
| Cc1ccc(NC2CCCN(C(=O)CCc3cn[nH]c3)C2)cc1C (centres undefined) | 2.58% |
| Cc1ccc(Cn2c(C)c3cnn(CC(=O)NCc4ccccn4)c(=O)c3c2C)cc1 | -3.46% |
| Cc1cccc([C@@H]2[C@@H]3C(=O)N(Cc4ccccc4)C(=O)[C@@H]3[C@]3(C)C(=O)N(c4ccc(Br)cc4)C(=O)N23)c1 | 7.73% |
| COC(=O)Cn1cc(/C=C/[N+](=O)[O-])c2ccccc21 | 0.349% |
| CCOC(=O)C1=C(CN2CCc3ccccc32)NC(=O)NC1c1ccc(Cl)cc1 (centres undefined) | 15.3% |
| O=C(OCC(=O)N1CCN(C(=O)c2ccco2)CC1)c1ccccc1Cc1ccccc1 | 34.9% |
| O=C(COc1ccc2c(c1)CCC2)N1CCN(c2ccc(F)cc2)CC1 | -1.09% |
| Cc1cc(C)nc(SCC(=O)c2ccc(Cl)cc2)n1 | 2.56% |
| O=C(NNC1CC(=O)N(c2cccc(Cl)c2)C1=O)c1cccnc1 (centres undefined) | 0.896% |
| CN1/C(=c2/s/c(=C3/C(=O)N(c4ccccc4)NC3=Nc3ccccc3)n(C)c2=O)C(C)(C)c2ccccc21 | -0.907% |
| Cc1ccc(-c2cc(C(=O)NCc3cn(C)nc3C)c3cc(Br)ccc3n2)cc1 | 13.1% (active) |
| COc1ccc(N(C(=O)CNC(=O)c2ccco2)C(C(=O)NCC2CCCO2)c2ccccc2)cc1Cl (centres undefined) | -3.36% |
| COc1cc(C(=O)NCc2nnc(SCC(=O)Nc3nc4ccc(C)cc4s3)o2)cc(OC)c1OC | 4.75% |
| Cc1ccc(C23CC4CC(CC(C(=O)NCC(=O)O)(C4)C2)C3)cc1 | -6.43% |
| CC(=O)Nc1ccc(S(=O)(=O)NCC(=O)OCc2cc(=O)oc3ccc4ccccc4c23)cc1 | -2.56% |
| CN1CCN(c2ccccc2NC(=O)COc2ccc(C3CCCCC3)cc2)CC1 | -1.31% |
| CC(C)Oc1ccc(CN2CCC(n3nccc3NC(=O)c3cccnc3)CC2)cc1 | 2.69% |
| CCn1ccnc1CN(C)C(=O)c1ccc2nc(Cc3ccc(OC)cc3)oc2c1 | -0.601% |
| COc1ccc(C(=O)NCC(=O)N/N=C/c2cccnc2)cc1 | -4.37% |
| Cc1nn(CCCC(=O)NCc2ccccc2Cl)c(=O)c2nccn12 | -3.04% |
| Cc1cc(N=Nc2ccc3ccccc3c2)ccc1O | 46.6% (active) |

| SMILES | max response |
| --- | --- |
| O=C(CSc1ccsc1[N+](=O)[O-])N1CCCCC1 | 26.9% |
| O=C(NCCOc1ccccc1Cl)C(=O)Nc1ccccc1 | -6.33% |
| O=C(Nc1ccc(Cl)cc1)Nc1nnc(/C=C/c2ccccc2)s1 | 6.47% |
| O=[N+]([O-])c1ccc(Oc2ccc(F)cc2Br)c2ccncc12 | -2.77% |
| O=C(Cc1ccccc1)Nc1cccc(C(=O)N/N=C/c2ccco2)c1 | 0.305% |
| Cc1cc(C)c2c(Cn3ccnc3)cc(=O)oc2c1 | -3.34% |
| COc1ccc(-c2nc3c(c(SCC(=O)Nc4ccc(C(=O)O)cc4)n2)Cc2ccccc2O3)cc1 | 12.1% |
| COc1cccc(COc2ccc(N(C)S(=O)(=O)c3ccccc3)cc2)c1 | -0.489% |
| O=C(NCCN1CCN(C(=O)c2cccc([N+](=O)[O-])c2)CC1)C(=O)NCc1ccc(Cl)cc1 | 1.34% |
| CCCOc1ccc(-c2c(C(=O)N/N=C/c3ccco3)nnn2-c2nonc2N)cc1 | -0.593% |
| CCC(CC)c1nnc(NC(=O)C2CCN(C(=O)c3ccco3)CC2)s1 | -2.36% |
| O=c1c(-c2ccccc2)coc2cc(O)ccc12 | 51.6% (active) |
| Cc1ccc(Nc2nc(Cl)c(C=O)s2)cc1 | 46% (active) |
| CCCc1ccc(C(=O)[C@@H]2[C@@H](C(C)=O)N3c4ccc(F)cc4C=C[C@@H]3[C@@]23C(=O)Nc2ccccc23)cc1 | -1.55% |
| Cc1ccc(C(CNC(=O)Nc2ccccc2)N2CCN(C)CC2)cc1 (centres undefined) | -1.45% |
| Cc1nn(C)cc1C(=O)NNC(=S)Nc1ccc(Cl)cc1 | -3.2% |
| COc1ccc(N2CCN(C(=O)c3ccc(N4CCCCS4(=O)=O)cc3)CC2)cc1 | -2.57% |
| COc1ccc(/C=C(\C#N)C(=O)ONC2=NCCCCC2)cc1 | 9.41% |
| CC(C)Oc1ccc(/C=C(\NC(=O)/C=C/c2ccco2)C(=O)NCCc2nc3ccccc3[nH]2)cc1 | 5.81% |
| COc1cc2c(C(=O)N3CCN(C)CC3)c(CSc3ccccc3)n(C)c2cc1Br | -3.14% |
| Cc1cccc(C)c1-n1c(C)cc(/C=C2\C(=O)NN(c3ccccc3)C2=O)c1C | -1.17% |
| COc1cccc(-c2nc(CS(=O)(=O)CC(=O)NCCc3ccc(OC)c(OC)c3)c(C)o2)c1 | 16% |
